In the library only some 6.1% were active in any assay of this set; here they are far more common.
Hsp90 Hop PPI: changes Hsp90-Hop TPR2A binding signal, up or down; 71,000 compounds, 0.44% hits; AlphaScreen TPR2A-His6 binding biotin-Hsp90 C-terminal peptide; AID 595; Potency, µM (highest dose often 57 µM), for the others: at the highest dose activity change, negative = inhibition; active means well fitted curve in either direction with a large enough effect; inconclusive means small, poorly fitted or top-dose-only effect, or another doubt
15-hLO inh: inhibitors of human 15-lipoxygenase (ALOX15); P16050; purified 15hLO-1, xylenol orange hydroperoxide absorbance; Potency, µM (doses to about 57.1 µM), for the others: at the highest dose activity change, negative = inhibition, usual class: inhibitors; 74,000 compounds, 1.4% hits; AID 887; further: nearly all actives have a fitted effect of over 55% in size
Target sequence (P16050 whole entry, looked up): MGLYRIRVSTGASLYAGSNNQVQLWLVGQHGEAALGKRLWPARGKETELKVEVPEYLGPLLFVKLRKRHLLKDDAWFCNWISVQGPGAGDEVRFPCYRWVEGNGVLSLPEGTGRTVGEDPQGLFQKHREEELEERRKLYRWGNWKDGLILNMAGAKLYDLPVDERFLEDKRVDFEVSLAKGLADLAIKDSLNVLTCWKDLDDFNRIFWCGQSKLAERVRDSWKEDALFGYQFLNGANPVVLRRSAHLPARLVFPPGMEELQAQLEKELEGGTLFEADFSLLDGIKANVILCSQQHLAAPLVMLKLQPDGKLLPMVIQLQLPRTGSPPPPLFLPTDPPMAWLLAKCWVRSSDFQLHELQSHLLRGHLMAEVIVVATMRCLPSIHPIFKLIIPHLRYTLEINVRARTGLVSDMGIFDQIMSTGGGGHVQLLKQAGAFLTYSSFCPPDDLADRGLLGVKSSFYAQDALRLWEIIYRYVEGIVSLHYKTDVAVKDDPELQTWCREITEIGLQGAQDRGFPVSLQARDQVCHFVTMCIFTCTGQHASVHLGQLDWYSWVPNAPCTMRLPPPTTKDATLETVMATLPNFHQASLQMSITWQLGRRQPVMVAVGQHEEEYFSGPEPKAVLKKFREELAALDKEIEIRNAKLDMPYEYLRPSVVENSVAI
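Readout: Fe(III)-xylenol orange absorbance, 573-to-405 nm ratio as reaction progress. Enzyme 40 nM purified human 15hLO-1, substrate 50 uM arachidonic acid, 6 min RT after 15 min compound preincubation; Hepes pH 7.5 buffer with Triton X-100.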
Bst PK mod: modulators of Bacillus stearothermophilus pyruvate kinase. 51,000 compounds, 1.2% hits. purified pyruvate kinase, luminescence ATP production; ribose 5-phosphate activator present at AC10. Potency, µM; in the data active means potency below about 11 µM; inconclusive means mostly about 12 µM to 25 µM;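 the screen sought inhibitors and activators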;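 further: scaled between full activation by ribose 5 phosphate and full inhibition by luteolin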
ERK AVP inh: inhibitors of vasopressin-stimulated ERK signaling pathway | 72,000 compounds, 0.99% hits | HEK293-V1b, vasopressin-stimulated pERK AlphaScreen | Potency, µM (doses to about 57.5 µM), for inactives: top-dose activity, negative = inhibition, actives largely listed as inhibitors | AID 995; further: nearly all actives have a fitted effect of over 55% in size
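Overnight-seeded V1b-HEK293 cells in 1% FBS got compound, then vasopressin (25 nM final, 5 min, 37C), then lysis buffer. AlphaScreen detection of phospho-ERK; activity normalized to basal and full-stimulation controls.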
Tau fil binding: binds recombinant human tau filaments; P10636; recombinant tau filaments, thioflavin S fluorescence, 15 h; filaments grown with octadecylsulfate alongside compound; Potency, µM (highest dose often 57.1 µM), without a hit: top-dose activity change, negative = inhibition; 71,000 compounds, 2% hits;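 further: actives lower thioflavin S fluorescence by blocking filaments or displacing dye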
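His-tagged recombinant human tau (exons 2, 3 and 10 included), 1 uM, was induced to fibrillize by 30 uM sodium octadecylsulfate with compound present. After 15 h at 37 C, thioflavine S fluorescence (ex 450, em 510 nm) was read.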
Luciferase inh: firefly luciferase inhibition; Potency, µM (series often up to 57.1 µM), for the others: top-dose activity change, negative = inhibition, actives largely listed as inhibitors; 72,000 compounds, 2.2% hits; AID 411; purified firefly luciferase, luminescence, 8 min; P08659; further: nearly all actives have a fitted effect of over 40% in size
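Here, luciferase activity is measured as luminescence following an 8 min room-temperature reaction at 10 uM ATP, pH 7.2. Every library sample is titrated.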
The depositor's hits bear a star; i = inactive; ? = inconclusive; / = no result shown; ! = repeats disagree; [ ] = another dose, or the depositor's remark. Unless noted, the call rests on the fitted dose curve; in most records, active means well fitted curve in the direction sought with a large enough effect; inconclusive means small, poorly fitted or top-dose-only effect, or another doubt; inactive means no such curve, though single readings can be large; an effect the other way counts as inactive or inconclusive. Unless noted, on the % scale 0 is the no-effect control and ±100 the full control effect; potency means the concentration at half of the fitted maximal effect.

SMILES	Hsp90 Hop PPI	15-hLO inh	Bst PK mod	ERK AVP inh	Tau fil binding	Luciferase inh
CCCCC(=O)Nc1ccc2c(c1)nc1n2CCSC1	-11%	5%	/	-19%	-19%	?
C=CCn1c(N2CCCCCC2)nc2c1c(=O)[nH]c(=O)n2C	-2%	1%	>57	18%	4%	3%
O=C1CN(CC(=O)N2CCCCC2)c2ccccc2O1	-10%	?	>57	-19%	32µM*	-8%
COc1cc2ncnc(Nc3cccc(Cl)c3)c2cc1OC	-6%	?	/	20µM*	?	-1%
Cc1ccc(C(=O)O)cc1[N+](=O)[O-]	-3%	1%	/	2%	3%	/
CCCCCn1c(=N)n(CC(O)COc2ccccc2OC)c2ccccc21 (stereo not given)	-5%[2.3 µM]	?	/	13µM*	i	2%
COc1ccc(CC(=O)Nc2ccc(-c3nnc(-c4ccccc4)o3)cc2)cc1OC	-4%	-1%	>57	1%	327%	1%
Cc1cnc(CNc2ccnc(-c3cccc(NS(C)(=O)=O)c3)n2)cn1	-4%	12%	/	-5%	-10%	-1%[2.29 µM]
COc1ccc(-c2noc(N(C)CC(=O)Nc3cccc(C(F)(F)F)c3)n2)cc1	19%	?	i	7%	12%	25µM*
N#Cc1cccc(NC(=O)N2CCCC3(CCN(C(=O)c4cnccn4)CC3)C2)c1	-5%	10%	/	-5%	-6%	-1%[11.4 µM]
O=C(/C=C/Nc1ccccc1Br)c1ccccn1	?	-12%	/	3%	38%	0.1µM*
N#CC(=C(/N)Sc1ccccc1N)/C(C#N)=C(/N)Sc1ccccc1N	-22%	13µM*!	/	0.2µM*	?	1%
Cc1noc(C)c1C(=O)N1CCC[C@@]2(CCN(C(=O)Nc3ccccc3)C2)C1	-8%	4%	/	9%	4%	0%[11.4 µM]
CC(=O)c1cc2ccccc2oc1=O	0%[26 µM]	0%[25.6 µM]	/	-5%[25.7 µM]	0%[25.6 µM]	-2%[25.5 µM]
CC(=O)/C=C(\C)Nc1ccc(-c2cnc(-c3ccccc3)o2)cc1	-4%[11 µM]	-8%[11.4 µM]	/	?	152%[11.4 µM]	10µM*
Cn1c(=O)c(-c2cc(F)cc(F)c2)nc2cnc(Oc3ccccc3)nc21	0%	11%	/	-29%	13µM*	1%[11.4 µM]
CCCCCC[C@@H]([C@@H](C)O)n1cnc2c(N)ncnc21	1%	13µM*	/	-15%	?	4%
CC(=O)c1ccc(C(=O)Nc2ccc(N3CCOCC3)cc2)cc1	-2%	2%	/	-14%	-13%	1%
C=C(C)COc1ccc2c(C)c(CC(=O)OC)c(=O)oc2c1C	8%	-4%	i	-26%	28%	16µM*
O=C(Nc1ncc(Cc2ccccc2)s1)c1cccs1	2%	6%	?	36%	11%	10µM*
FC(F)(F)c1ccccc1-c1cncnc1-n1ccnc1	-6%	10%	/	5%	2%	2%[2.29 µM]
Cn1c(-c2cccc(Br)c2)cnc1NCc1cccnc1	-11%	16%	>57	-18%	13%	0%
CCOc1ccc(NC(=O)c2nn(C)cc2Br)cc1	/	/	?	/	/	10µM*
CC(C)CC(=O)Nc1ccc2oc(-c3cccnc3)nc2c1	-1%[11 µM]	5%[11.4 µM]	/	-20%	12%[11.4 µM]	13µM*
Clc1ccc(OCc2nnc(-c3ccccc3Br)o2)cc1	20%	-10%	>57	-17%	-4%	2%
SMILES	Hsp90 Hop PPI	15-hLO inh	Bst PK mod	ERK AVP inh	Tau fil binding	Luciferase inh
O=C1[C@@H]2[C@@H]3C=C[C@H]([C@@H]2C(=O)N1CN1CCSCC1)[C@@H]1[C@@H]2C(=O)N(CN4CCSCC4)C(=O)[C@@H]2[C@H]31	0%[11 µM]	3%[11.4 µM]	/	-10%[11.5 µM]	3%[11.4 µM]	2%[11.4 µM]
CCc1ccccc1OCC(=O)Nc1ccc(S(N)(=O)=O)cc1	-1%	-5%	>57	-13%	15%	1%
COCCNC(=O)c1cc(-c2ccc3c(c2)OCO3)on1	-3%	-1%	/	-12%	-3%	13µM*
O=C1c2ccccc2C(=O)c2c(Nc3cc4c5c(ccc6c7ccc8c9c(cc(Nc%10cccc%11c%10C(=O)c%10ccccc%10C%11=O)c(c3c56)c97)-c3ccccc3C8=O)C(=O)c3ccccc3-4)cccc21	?	-9%[11.4 µM]	/	?	3.2µM*	-1%[11.4 µM]
O=C(CSc1nnc(-c2cccs2)o1)c1cccs1	-3%	-7%	>57	-5%	8%	-15%
CCCCNc1nc(C)nc2c1nc(-c1ccccc1)n2CCN1CCCCC1	-7%	13µM*	/	-28%	59%	/
COc1ccc2c(c1)c1nnc(SC)nc1n2C	-1%	10%	>57	-13%	-16%	0%
O=S(=O)(c1cccs1)N1CCN(Cc2nc3ccccc3s2)CC1	0%	-28%	>57	-14%	17%	-9%
COc1ccccc1NC(=O)CSc1ncnc2c1oc1ccccc12	-2%	1%	>57	6%	0%	2%
OC1c2ccccc2-c2nc3ccccc3cc21 (stereo not given)	-9%	/	/	-23%	-30%	/
O=C(/C=C\Nc1ccccn1)c1ccccc1	3%	-14%	/	3%	26%	3.2µM*
N#CC1=C(N)n2c(s/c(=C\c3ccco3)c2=O)=C(C#N)C1c1ccco1 (stereo not given)	-7%	-27%	>57	-11%	-9%	-3%
O=C(c1ccco1)[C@@H]1[C@@H]2C(=O)N(c3ccc(Br)cc3)C(=O)[C@@H]2C2c3ccccc3C=CN21 (stereo not given in full)	-17%	-8%	7.2*	-14%	59%	-12%
O=C(O)c1cc(-c2ccc3cc4c(cc3c2)OCO4)nc2ccccc12	2%[11 µM]	-1%[11.4 µM]	/	4%[11.5 µM]	-6%[11.4 µM]	2.5µM*
CCCOC(=O)Nc1ccc(N2CCCCC2)cc1	-10%	-6%	i	-19%	-10%	13µM*
COCCNc1ncnc2ccc(-c3cccc(NS(C)(=O)=O)c3)cc12	0%	-29%	/	-16%	2%	0%[2.29 µM]
Cc1cc(NC(=O)CCCC(=O)Nc2ccc(F)cc2)no1	0%	-2%	>57	0%	3%	3%
CC1(C)CCCC2(C)C3C(O)CC2(C)C(O)C31 (stereo not given)	/	-4%	/	11%	/	/
Cc1cccc(C#Cc2ccccc2)n1	3%	?	/	10%	?	13µM*
CN(C)c1ccc(C2N([C@H](C#N)c3ccc(N(C)C)cc3)CCCN2[C@@H](C#N)c2ccc(N(C)C)cc2)cc1 (stereo not given in full)	1%[11 µM]	-2%[11.4 µM]	/	-9%[11.5 µM]	6%[11.4 µM]	-1%[11.4 µM]
Cc1c(NC(=O)c2cc(-n3cnnc3)ccc2Cl)cccc1-c1nc2ccccc2o1	-5%	-7%	5.7*	-20%	192%	7.9µM*
COc1cc(S(=O)(=O)Nc2ccccc2C)ccc1Cl	-4%	-25%	>57	?	13µM*	4%
COc1cc(OC)cc(C(=O)NCCN2CCOCC2)c1	-4%	10µM*	>57	-4%	-5%	0%

Screens from PubChem BioAssay.
